Some test systems named below: DU-145 prostate; K-562 leukemia; MALME-3M melanoma; MDA-MB-231 breast; RXF 393 renal; SF-268 CNS; SF-295 CNS; SF-539 CNS; UACC-257 melanoma; M14 melanoma; HCT-15 colon; HT29 colon; SNB-75 CNS; SNB-19 CNS; U251 CNS; PC-3 prostate; SK-MEL-5 melanoma; UACC-62 melanoma; LOX IMVI melanoma; SK-MEL-28 melanoma.
Test in all cases: NCI-60 one-dose screen, 48 h (100 = growth as untreated, 0 = no growth, -100 = all killed)
Common to all, as to conditions: 10 µM unless noted

SMILES strings stand for the structures. Compounds without any hit were thinned out: in the full panel of roughly 83,000, 20% have a hit.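 How to read the values: 0–100, growth inhibition (40 = 60% inhibited); 0, no net growth; -100 to 0, cell death (-40 = 40% of starting cells died; -100 = all dead).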 Unmarked numbers belong to inactive results. The source made the active and inactive calls. How the source made its calls: active means growth percent below 10; inactive means the rest.

`COc1ccc(-n2c(-c3ccc(NC(=O)CCCl)cc3)nnc2-c2cc(OC)c(OC)c(OC)c2)cc1`: the growth was 22.7% in the test with DU-145 prostate; 49.8% in the test with K-562 leukemia; 71.4% in the test with MALME-3M melanoma; 53.2% in the test on MDA-MB-231 breast; 8.38% (active) in the test with RXF 393 renal; 78.6% in the test with SF-268 CNS. In addition, the growth in the test on SF-295 CNS was 53.1%; in the test with SF-539 CNS, 41.5%; in the test on UACC-257 melanoma, 52.1%; in the test on M14 melanoma it was 59.5%; with HCT-15 colon it was 41.1%; with HT29 colon, 18.9%. In addition, the growth in the test on SNB-75 CNS was 90.9%; in the test on SNB-19 CNS, 52%; in the test on U251 CNS it was 34.4%; in the test with PC-3 prostate, 49.8%; in the test with SK-MEL-5 melanoma it was 48.2%; in the test with UACC-62 melanoma, 48.1%. The growth was 57.1% in the test on LOX IMVI melanoma and 27.8% in the test with SK-MEL-28 melanoma.

Regarding `O=C(O)c1cc2ccccc2cc1Nc1ccccc1`, the growth in the test on DU-145 prostate was 113%; in the test on K-562 leukemia, 98.3%; in the test with MALME-3M melanoma, 111%; with MDA-MB-231 breast it was 96.2%; in the test on RXF 393 renal it was 77.7%; in the test on SF-268 CNS, 99.7%. Besides, the growth with SF-295 CNS is 104%; in the test on SF-539 CNS, 74.2%; in the test on UACC-257 melanoma it was 4.2% (active); with M14 melanoma, 96.7%; in the test on HCT-15 colon it was 99.4%; in the test on HT29 colon, 117%. Also, the growth in the test on SNB-75 CNS is 102%; in the test with SNB-19 CNS it was 94.6%; in the test with U251 CNS, 93.5%; with PC-3 prostate it was 95.7%; in the test with SK-MEL-5 melanoma, 69.4%; in the test on UACC-62 melanoma, 103%. Further, the growth in the test on LOX IMVI melanoma was 91.8%; in the test with SK-MEL-28 melanoma, 107%.

`O=C(Nc1cccc(-n2ccc3c(NC(=O)c4ccccc4)nccc32)c1)Nc1cc(C(F)(F)F)cc(C(F)(F)F)c1`: the growth was 1.14% (active) in the test with DU-145 prostate; 4.23% (active) with K-562 leukemia; 26.2% with MALME-3M melanoma; -10.5% (active) in the test with MDA-MB-231 breast; -19.4% (active) in the test with RXF 393 renal; 22.1% with SF-268 CNS. The growth was -19.2% (active) with SF-295 CNS; -19.3% (active) in the test on SF-539 CNS; 25.2% in the test with UACC-257 melanoma; -43.8% (active) in the test on M14 melanoma; 5.94% (active) in the test with HCT-15 colon; -16.3% (active) in the test on HT29 colon. Also, the growth with SNB-75 CNS was 38.7%; with SNB-19 CNS it was 20.5%; in the test with U251 CNS, 0.587% (active); in the test on PC-3 prostate, 11.1%; with SK-MEL-5 melanoma, -82.1% (active); with UACC-62 melanoma, 11.6%. Besides, the values for the growth with LOX IMVI melanoma and in the test on SK-MEL-28 melanoma were 22.5% and 35.4%, respectively.

Take `CCCC(=O)Oc1ccc(/C(=C(\C)c2ccc(Cl)cc2)c2ccc(OCCN(CC)CC)cc2)cc1`: the growth with DU-145 prostate was -22.9% (active); in the test with K-562 leukemia, -19.6% (active); in the test with MALME-3M melanoma, -77.5% (active); in the test on MDA-MB-231 breast it was -40.9% (active); with RXF 393 renal, -79.5% (active); in the test on SF-268 CNS, -9.12% (active). Further, the growth with SF-295 CNS is -75.9% (active); in the test on SF-539 CNS, -77.9% (active); in the test with UACC-257 melanoma, -62.2% (active); in the test on M14 melanoma it was -71.8% (active); in the test with HCT-15 colon, -79.9% (active); with HT29 colon, -50% (active). The growth is -48.1% (active) with SNB-75 CNS; -38.1% (active) in the test with SNB-19 CNS; -84.6% (active) with U251 CNS; -15.4% (active) with PC-3 prostate; -99.7% (active) in the test with SK-MEL-5 melanoma; -42.2% (active) in the test with UACC-62 melanoma. The growth was -98% (active) in the test on LOX IMVI melanoma and -69.8% (active) in the test with SK-MEL-28 melanoma.

`O=C(Nc1ccc(-n2cc(-c3ccncc3)c(-c3ccc(O)c(Cl)c3)n2)cc1)c1cc(C(F)(F)F)cc(C(F)(F)F)c1`: the growth was 65% in the test with DU-145 prostate; 36.7% in the test with K-562 leukemia; 77.7% in the test with MALME-3M melanoma; 21.3% in the test with MDA-MB-231 breast; -21.1% (active) in the test with RXF 393 renal; 56% with SF-268 CNS. The growth is 31% in the test with SF-295 CNS; 57.7% in the test on SF-539 CNS; 77.1% with UACC-257 melanoma; 30.2% in the test with M14 melanoma; 34.6% in the test on HCT-15 colon; 51.7% in the test on HT29 colon. Further, the growth is 63.9% in the test with SNB-75 CNS; 66.2% in the test on SNB-19 CNS; 43.8% with U251 CNS; 35.8% in the test with PC-3 prostate; 60% with SK-MEL-5 melanoma; 71.2% with UACC-62 melanoma. Besides, the growth with LOX IMVI melanoma was 42.4%; in the test on SK-MEL-28 melanoma, 68.8%.

As for `O=C(C[n+]1ccccc1Cl)c1ccc2c(c1)CCCC2`, the growth is 97.1% in the test with DU-145 prostate; 82.9% in the test with K-562 leukemia; 81.8% in the test with MALME-3M melanoma; 99.7% with MDA-MB-231 breast; 95.8% in the test on RXF 393 renal; 99.5% in the test on SF-268 CNS. In addition, the growth was 99.4% in the test on SF-295 CNS; 97.6% with SF-539 CNS; 101% in the test on UACC-257 melanoma; 86.2% with M14 melanoma; 102% in the test with HCT-15 colon; 79.7% in the test with HT29 colon. Besides, the growth with SNB-75 CNS is 88.4%; in the test with SNB-19 CNS it was 108%; with U251 CNS it was 97.7%; with PC-3 prostate, 87.3%; with SK-MEL-5 melanoma it was 98.4%; in the test with UACC-62 melanoma, 106%. The growth in the test on LOX IMVI melanoma is 101%; with SK-MEL-28 melanoma it was 105%.

As for `Cc1cc2c(cc1C)N(C(=O)CCl)CCN2C(=O)CCl`, the growth in the test with DU-145 prostate is -97.8% (active); in the test with K-562 leukemia, 5.44% (active); in the test on MALME-3M melanoma, -57.3% (active); in the test with MDA-MB-231 breast it was -45.9% (active); in the test with RXF 393 renal it was -47.1% (active); in the test on SF-268 CNS, -33.4% (active). The growth is 11.8% with SF-295 CNS; -85.6% (active) in the test on SF-539 CNS; -67.2% (active) in the test with UACC-257 melanoma; -12.1% (active) in the test with M14 melanoma; -64% (active) with HCT-15 colon; -73% (active) in the test on HT29 colon. Moreover, the growth was -94% (active) in the test with SNB-75 CNS; 39.6% with SNB-19 CNS; -84.3% (active) in the test with U251 CNS; -70.2% (active) in the test on PC-3 prostate; -97.6% (active) in the test on SK-MEL-5 melanoma; -43.1% (active) in the test with UACC-62 melanoma. For the same compound, the growth is -89.3% (active) with LOX IMVI melanoma and -49.5% (active) with SK-MEL-28 melanoma.

The values above are taken from PubChem BioAssay (NCI).
